The results in this text go back to PubChem BioAssay AID1851 (National Center for Advancing Translational Sciences (NCATS), 2009).

Structures are written as SMILES. Several values for one entry are separate records, joined by “and”; a condition that tells them apart may be missing. Identical values can stand only once. Among all 16,000 compounds or so, about 2,600 (16%) were called active. Inconclusive results (about 20%) are left out. Calls come from the whole dose curve; as a rule, active = well fitted curve in the direction sought with a large enough effect; inconclusive = small, poorly fitted or top-dose-only effect, or effect the other way; inactive = no such curve, though single readings can be large or run the other way. Only a sample is shown. More than one record can exist for a structure, and the calls need not agree.

A word on the AC50: it is the concentration giving half of the maximal activity seen.
% is set by controls: 0 for no effect and ±100 for the full control effect.

Sequence of Cytochrome P450 2D6 (Homo sapiens) (P10635 whole entry, looked up): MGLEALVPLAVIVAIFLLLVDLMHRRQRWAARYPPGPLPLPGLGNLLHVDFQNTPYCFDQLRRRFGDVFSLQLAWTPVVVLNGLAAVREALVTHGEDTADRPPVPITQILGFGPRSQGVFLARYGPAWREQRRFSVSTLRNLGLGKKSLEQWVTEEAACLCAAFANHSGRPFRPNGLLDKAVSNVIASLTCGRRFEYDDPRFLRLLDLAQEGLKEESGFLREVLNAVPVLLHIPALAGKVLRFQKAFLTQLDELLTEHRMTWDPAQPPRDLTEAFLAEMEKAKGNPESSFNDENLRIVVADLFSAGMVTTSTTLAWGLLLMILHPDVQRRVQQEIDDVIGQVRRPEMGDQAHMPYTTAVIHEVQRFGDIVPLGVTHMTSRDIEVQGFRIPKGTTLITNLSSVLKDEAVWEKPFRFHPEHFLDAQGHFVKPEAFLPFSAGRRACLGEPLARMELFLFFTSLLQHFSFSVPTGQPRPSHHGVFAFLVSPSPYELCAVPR

The experiment has as its target Cytochrome P450 2D6 (Homo sapiens) (UniProt P10635). As to the kind of experiment: Cytochrome panel assay with activity outcomes. Conditions: recombinant CYP, pro-luciferin dealkylation, luminescence, p450-cyp2d6; series mostly up to 57.1 µM.
For `Cc1cccc(C)c1OC1(c2ccccc2)OC(=O)c2ccccc21` (centres undefined), the AC50 result was “inactive”.

As for `CC(C)CCn1c(Oc2ccccc2Cl)nc2c1c(=O)n(C)c(=O)n2C`, the AC50 result was “inactive”.

`Cc1cccc(C(=O)N2CCN(c3ccc([N+](=O)[O-])c(NCc4ccco4)c3)CC2)c1`: the AC50 entry was “inactive”.

For `COCC(=O)N1CCC2(CCCN(Cc3ccccc3)C2)CC1`, the AC50 result is “inactive”.

Consider `CCCC1(C(=O)OC)C=C2C(=C(c3ccccc3)C(=O)C2C)CN1` (centres undefined), for which the AC50 result is “inactive”.

As to `COc1ccc(N(C)S(=O)(=O)c2ccc3c(c2)CCC(=O)N3)cc1`, the AC50 result is “inactive”.

With `Cc1c(NC(=O)C(C)N2C(=O)c3ccccc3C2=O)c(=O)n(-c2ccccc2)n1C` (centres undefined), the AC50 result is “inactive”.

As to `COC(=O)C/C=C\[C@@H](C)[C@@H](/C=N\O[C@@H](C)c1cn([C@H](CO)Cc2ccccc2)nn1)OC`, the activity, negative = inhibition is 15.1% [at 11.4 µM] (inactive) and 6.44% [at 11.4 µM] (inactive).

`CC(CCc1ccccc1)NS(=O)(=O)c1ccccc1` (centres undefined): the AC50 result is “inactive”.

With `CC(N)=NCCCC[C@H](N)C(=O)O`, the AC50 result is “inactive”.

With `Cc1onc(-c2ccccc2Cl)c1C(=O)Nc1nnc(Cc2ccc(Cl)cc2)s1`, the AC50 result is “inactive”.

Regarding `O=c1c(-c2ccc(Cl)cc2)nc2cnc(N3CCNCC3)nc2n1Cc1cccs1`, the AC50 entry was “inactive”.

On to `CN(C)Cc1ccccc1-c1nc(NC2CC2)c2ccccc2n1`, for which the AC50 is 3.98 µM (active).

Turning to `COc1ccc2[nH]cc(CCNc3ncncc3-c3ccccc3Cl)c2c1`, the AC50 was 0.631 µM (active).

For `COc1ccc(C(=O)NC(=S)NC(C)(C)C)cc1Br`, the AC50 result is “inactive”.

As to `CC1(C)C2([N+](=O)[O-])CN3CC1([N+](=O)[O-])CN(C2)C3c1ccccc1` (centres undefined), the AC50 result was “inactive”.

Take `COc1ccccc1C(=O)NN1C(=O)C2C3C=CC(O3)C2C1=O` (centres undefined): the AC50 entry is “inactive”.

In the case of `C=CC[C@@H]1C=C[C@H](O/N=C(\C)CCN2CCc3nc(-c4ccccc4)c(-c4ccccc4)cc3C2)[C@H](CO)O1`, the activity, negative = inhibition is 0.49% [at 11.4 µM] (inactive).

Consider `CC(SCc1cn2cc(Cl)ccc2n1)C(=O)O` (centres undefined), for which the AC50 result is “inactive”.

In the case of `N[C@@H](Cc1c[nH]c2ccccc12)C(=O)O`, the AC50 entry is “inactive”.

With `COc1cccc(-c2ccc3ncnc(Nc4ccccc4)c3c2)c1`, the AC50 result was “inactive”.

Consider `COc1ccc(COC(=O)N/N=C2/C[C@@H](O)[C@@H](O)[C@@H]3[C@@H]4C(=O)N([C@@H](C)c5ccccc5)C(=O)[C@H]4CC[C@H]23)cc1`, for which the activity, negative = inhibition is -3.9% [at 11.4 µM] (inactive).

Regarding `C[C@@H]1[C@H]2CC[C@@H]3[C@@H]4CC=C5C[C@@H](N(C)C)CC[C@]5(C)[C@@H]4CC[C@@]32CN1C`, the AC50 result is “inactive”.

In the case of `O=C1C[C@H](c2ccccc2)[C@@H](c2ccc(Br)cc2)O1`, the activity, negative = inhibition is -20.8% [at 11.4 µM] (inactive).

`COC(=O)C1(CC(C)C)C=C2C(=C(c3ccccc3)C(=O)C2C)CN1` (centres undefined): the AC50 entry was “inactive”.

Take `CCNc1ncc2ncc(=O)n(Cc3cccs3)c2n1`: the half-maximal activity concentration (AC50) was 12.6 µM (active).

In the case of `Cc1cc(NC(=O)c2cccc(F)c2)no1`, the AC50 entry is “inactive”.

For `NC(N)=NC(=O)Cc1c(Cl)cccc1Cl`, the AC50 entry is “inactive and 126 nM (active)”.

In the case of `O=C(N/N=C/C1CCCCC1)c1ccccn1`, the AC50 result was “inactive”.

Regarding `COC(=O)C/C=C\[C@@H](C)[C@@H](/C=N\OC[C@@H](O)[C@H]1O[C@H]2OC(C)(C)O[C@H]2[C@@H]1O)NS(=O)(=O)c1ccc(C)cc1`, the activity, negative = inhibition is -10.1% [at 11.4 µM] (inactive).

For the molecule `O=C(O)Cc1ccc(O)c(O)c1`, the AC50 entry was “inactive”.

Turning to `S=c1[nH]nc(-c2ccncc2)n1CC1CCCO1` (centres undefined), the AC50 entry is “inactive”.

As for `O=c1c(-c2ccccc2)nc2cnc(N3CCNCC3)nc2n1Cc1ccc(F)cc1`, the AC50 entry is “inactive”.

Take `CC(C)=C1C(=O)NN(c2ccc(F)c(Cl)c2)C1=O`: the AC50 result was “inactive”.

For `COc1ccc(C(=O)N2CCC3(CCN(C(=O)Nc4cccc(F)c4)CC3)CC2)cc1`, the AC50 entry was “inactive”.

With `CS(=O)(=O)N1CCC2(CC1)CN(C(=O)Nc1ccccc1)C2`, the AC50 result is “inactive”.

With `CC(=O)OC[C@@H]1O[C@H](C/C=N\O[C@@H](C)CN2CCCc3nc(C)c(C)cc32)C=C[C@@H]1OC(C)=O`, the AC50 is 3.16 µM (active).

For `Cc1cc(N)c2cc(NC(=O)Nc3ccc4nc(C)cc(N)c4c3)ccc2n1`, the activity, negative = inhibition was 7.45% [at 11.4 µM] (inactive).

Consider `CN(C)c1ccccc1CN1CCCN(Cc2ccccc2N(C)C)C1c1ccncc1`, for which the half-maximal activity concentration (AC50) was 1.26 µM (active).

For `CC1(C)CC(O)CC(C)(C)N1CC(O)COCCOc1ccc(Br)cc1` (centres undefined), the AC50 is 14.1 µM (active).

As for `O=c1cnc2cnc(Oc3ccccc3)nc2n1Cc1ccc(F)cc1`, the AC50 result was “inactive”.

On to `c1ccc2c(N3CCOCC3)nc(-c3ccoc3)nc2c1`, for which the AC50 entry is “inactive”.

`COc1ccc2cc3[n+](cc2c1OC)CCc1cc2c(cc1-3)OCO2`: the AC50 is 2.51 µM (active).

As for `CN1CCN(c2ncc3nc(-c4cc(F)cc(F)c4)c(=O)n(Cc4cccs4)c3n2)CC1`, the AC50 entry was “inactive”.

Take `CN1CCN(c2nc3cc(C(F)(F)F)ccc3n3cccc23)CC1`: the AC50 entry is “inactive”.

With `CC(=O)c1cc2c(cc1NC(=O)c1c(-c3ccccc3)noc1C)OCO2`, the AC50 result is “inactive”.

Turning to `CCOC(=O)C1=C(O)/C(=C/c2cc(OC)c(OC)c(OC)c2)N=C1C`, the AC50 entry is “inactive”.

Regarding `OC1(c2ccc(OC(F)F)cc2)CSC(=Nc2cccnc2)N1C1CC1` (centres undefined), the AC50 was 2 µM (active).

With `CCOc1ccc(-c2nnc3n2N=C(c2ccc(OC)cc2)CS3)cc1`, the AC50 result is “inactive”.

As to `CCOC(=O)C1=C(c2ccccc2)OC(N)=C(C#N)C1c1ccc(Cl)s1` (centres undefined), the AC50 entry was “inactive”.

Turning to `Cc1cc(=O)[nH]c(-n2[nH]c(C)cc2=O)n1`, the AC50 entry is “inactive”.

For the molecule `COc1cccc(-c2cncnc2NCc2cccc(C)c2)c1`, the AC50 is 12.6 µM (active).

Take `Cc1cc(S(=O)(=O)NCCCN2CCOCC2)ccc1F`: the AC50 was 12.6 µM (active).

Regarding `O=C(c1csnn1)N1CCC2(CC1)CN(Cc1cc(C(F)(F)F)cc(C(F)(F)F)c1)C2`, the concentration at half-maximal activity (AC50) was 12.6 µM (active).

`CN1CCc2cccc3c2[C@@H]1Cc1ccc(O)c(O)c1-3`: the AC50 result was “inactive”.

As for `CCCc1c(OCCCOc2ccc(OCC(=O)O)cc2)ccc(CC=O)c1O`, the AC50 entry is “inactive”.

As to `Cn1ncc2c(Nc3cccc(Cl)c3)nc(Nc3cccc(Cl)c3)nc21`, the activity, negative = inhibition is 16.7% [at 11.4 µM] (inactive).

For the molecule `O=C(Cc1ccccc1)Nc1nc2ccc(Cl)cc2c2nc(-c3ccco3)nn12`, the AC50 is 10 µM (active).

Turning to `C#CCCCC(=O)Nc1ccccc1`, the AC50 is 12.6 µM (active).

Regarding `O=C(CSCc1ccccc1)Nc1cccc(C(=O)Nc2ccccc2C(=O)O)c1`, the AC50 result is “inactive”.

In the case of `COc1ccc(C(=O)N2CCC[C@@]3(CCN(Cc4ccc(C#N)cc4)C3)C2)cc1`, the AC50 result is “inactive”.

With `O=C1Nc2cc(C(=O)N3CCOCC3)ccc2SC1N1CCOCC1` (centres undefined), the AC50 entry is “inactive”.

In the case of `O=C1Nc2ccc(F)cc2C12SCCS2`, the AC50 entry was “inactive”.

Regarding `O=C(O)CCNc1ccccc1C(=O)O`, the activity, negative = inhibition is 3.09% [at 11.4 µM] (inactive).

`COC(=O)COc1ccc2c(-c3cccc([N+](=O)[O-])c3)cc(=O)oc2c1`: the AC50 result is “inactive”.

In the case of `CN(C)CCCN1CC(C(=O)O)CC1=O` (centres undefined), the AC50 entry was “inactive”.

For the molecule `COC(=O)[C@H](CCSC)NC(=O)C/C=C\[C@@H](C)[C@@H](CO)OC`, the activity, negative = inhibition was 8.79% [at 11.4 µM] (inactive).

Take `N[C@@H](Cc1cnc[nH]1)C(=O)O`: the AC50 result was “inactive”.

Take `COCCn1c(=O)c(C)nc2cnc(Nc3cccc(OC)c3)nc21`: the AC50 entry was “inactive”.

For `Cc1cccc(-c2n[nH]c([N+](=O)[O-])n2)c1`, the AC50 result was “inactive”.

On to `CC(=O)c1cccc(NC(=O)CCC2CCCC2)c1`, for which the AC50 result is “inactive”.

With `O=C(CN1CCN(c2ccc(Cl)cc2)CC1)Nc1ccc(F)c(F)c1`, the AC50 was 3.55 µM (active).

Take `Cc1ccc(NC(=O)/C(=C\c2ccc([N+](=O)[O-])cc2)NC(=O)c2ccccc2)cc1`: the AC50 result is “inactive”.

Turning to `COC(=O)C/C=C\[C@@H](C)[C@@H](/C=N\O[C@@H](C)c1cn([C@H]2COC[C@H]2O)nn1)OC`, the activity, negative = inhibition is 15.1% [at 11.4 µM] (inactive).

On to `C[C@@H](C(=O)Nc1ccc2ccccc2c1)[C@H]1C[C@]1(C)[C@H](NP(=O)(c1ccccc1)c1ccccc1)c1ccccc1`, for which the AC50 is 0.794 µM (active).

In the case of `CCCC(C(=O)OCCN(CC)CC)(c1ccccc1)c1ccccc1`, the AC50 is 63.1 nM (active) and 15.8 nM (active).

For the molecule `CN(c1ccccc1)c1nc(-n2ccnc2)nc(-n2ccnc2)n1`, the AC50 is 11.2 µM (active).

`CCOC(=O)N/N=C1/C[C@@H](O)[C@@H](O)[C@@H]2[C@@H]3C(=O)N(CC)C(=O)[C@H]3CC[C@H]12`: the activity, negative = inhibition was -3.76% [at 11.4 µM] (inactive).

On to `CC(C)NC[C@H](O)c1cc(O)cc(O)c1`, for which the AC50 entry is “inactive”.

Turning to `Cc1cnc(CNc2ncncc2-c2cccc(C#N)c2)cn1`, the AC50 result is “inactive”.

For the molecule `CCOC(=O)N1CCC(NC(=O)CSCc2cnn(-c3ccccc3)c2-n2cccc2)CC1`, the AC50 result was “inactive”.

For the molecule `O=C(NC[C@@H](O)CO)c1c(I)c(C(=O)NC[C@@H](O)CO)c(I)c(N(CCO)C(=O)CO)c1I`, the activity, negative = inhibition is 6.36% [at 25.6 µM] (inactive).

With `COc1ccc(Cc2nnc(NC(=O)c3ccco3)s2)cc1`, the AC50 result was “inactive”.

For `O=C(Oc1ccccc1)N1CCC2(CC1)CN(c1ccncc1)C2`, the AC50 entry was “inactive”.

On to `COc1ccc(C(=O)c2ccc(OC)c(OC)c2)cc1OC`, for which the AC50 result is “inactive”.

Consider `O=C(CNCCO)N1CCc2ccccc21`, for which the AC50 result is “inactive”.

As to `COc1ccc(CNC(=O)c2csc(Cc3ccc(Cl)cc3)n2)cc1`, the AC50 was 14.1 µM (active).

Regarding `CCCCCC(=O)Nc1cc2[nH]c(=O)cc(COC)c2cc1C`, the AC50 entry is “inactive”.

In the case of `CO[C@]1(C2=NCCN2)COc2ccccc2O1`, the AC50 result is “inactive and 794 nM (active)”.

Take `CCn1c(C)nc2cc(S(=O)(=O)C(F)F)ccc21`: the AC50 result is “inactive”.

Regarding `Fc1ccc(-c2cn3cc(C(F)(F)F)cc(Cl)c3n2)cc1`, the AC50 entry was “inactive”.

On to `COc1cc([C@H]2c3cc4c(cc3[C@@H](O)[C@@H]3COC(=O)[C@H]23)OCO4)cc(OC)c1OC`, for which the AC50 result was “inactive”.

On to `COc1ccc(-c2nc(-c3ccccc3)c(-c3cc([N+](=O)[O-])ccc3C)[nH]2)cc1O`, for which the AC50 was 28.2 µM (active).

Regarding `CC(C)=CC(=O)Nc1nnc(C(C)C)s1`, the AC50 entry is “inactive”.
